Source: the supplement of paper PMC8975748
Counter-ions that a name gives are not always drawn.

The compounds below were run on Saccharomyces cerevisiae BY4741 SeMeCo community (assay: z-score of subpopulation abundance vs DMSO median, subpopulation auxotrophic for L; higher = larger share of this subpopulation than in DMSO controls). Settings: 10 µM; 24 h; SM minimal medium; subpopulation (auxotrophy): L.
Experimental: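 Fluorescent four-plasmid SeMeCo (self-establishing metabolically cooperating S. cerevisiae BY4741 community; plasmids pH-mRuby2, pL-mWasabi, pU-eCFP, pM-TagRFP657) was grown 24 h in minimal SM medium with each Selleck FDA-approved drug at 10 µM in 384-well plates. Cells were fixed and imaged by high-content confocal microscopy. For each auxotrophic subpopulation (and the prototroph), a z-score gives the deviation from the DMSO vehicle-control population median.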

SMILES	z-score of subpopulation abundance
O=C(O)Cc1ccccc1Nc1c(Cl)cccc1Cl [Diclofenac Sodium]	-0.21
O=C(CCCN1CCN(c2ccccn2)CC1)c1ccc(F)cc1 [Azaperone]	0.29
O=C(C1CCCCC1)N1CC(=O)N2CCc3ccccc3C2C1 (stereo not given) [Praziquantel]	0.31
CO[C@@H]1[C@@H](OC(N)=O)[C@@H](O)[C@H](Oc2ccc3c(O)c(NC(=O)c4ccc(O)c(CC=C(C)C)c4)c(=O)oc3c2C)OC1(C)C [Novobiocin Sodium]	-0.72
C=C[C@H]1CN2CC[C@H]1C[C@@H]2[C@@H](O)c1ccnc2ccc(OC)cc12 [Quinidine sulfate]	2.41
Cc1cc(CC(C)CC(C)(C)C)n(O)c(=O)c1 (stereo not given) [Piroctone Olamine]	1.41
CCCc1nc(C)c2c(=O)nc(-c3cc(S(=O)(=O)N4CCN(CC)CC4)ccc3OCC)[nH]n12 [Vardenafil HCl Trihydrate]	0.04
O=C1CN2Cc3c(ccc(Cl)c3Cl)N=C2N1 [Anagrelide HCl]	-0.32
COc1ccc2cc(CCC(C)=O)ccc2c1 [Nabumetone]	-1.25
C[C@@H]1O[C@@H]1P(=O)(O)O [Fosfomycin Disodium]	0.72
Cc1ccc(Cl)c(Nc2ccccc2C(=O)O)c1Cl [Meclofenamate Sodium]	-0.25
COC(=O)C1=C(C)NC(C)=C(C(=O)OC(C)C)C1c1cccc2nonc12 (stereo not given) [Isradipine]	-0.22
CCn1cc(C(=O)O)c(=O)c2cc(F)c(N3CCNCC3)nc21 [Enoxacin Sesquihydrate]	-0.96
CCCCCCCCCC(=O)N[C@@H](Cc1c[nH]c2ccccc12)C(=O)N[C@H](CC(N)=O)C(=O)N[C@@H](CC(=O)O)C(=O)N[C@@H]1C(=O)NCC(=O)N[C@@H](CCCN)C(=O)N[C@@H](CC(=O)O)C(=O)N[C@H](C)C(=O)N[C@@H](CC(=O)O)C(=O)NCC(=O)N[C@H](CO)C(=O)N[C@@H]([C@H](C)CC(=O)O)C(=O)N[C@@H](CC(=O)c2ccccc2N)C(=O)O[C@@H]1C [Daptomycin]	0.51
CC(C)NNC(=O)c1ccncc1 [Iproniazid]	-0.39
C[C@@H](O)[C@H]1C(=O)N2C(C(=O)O)=C(S[C@@H]3CN[C@H](C(=O)N(C)C)C3)[C@H](C)[C@H]12 [Meropenem]	0.05
OC(c1cc(C(F)(F)F)nc2c(C(F)(F)F)cccc12)C1CCCCN1 (stereo not given) [Mefloquine HCl]	0.1
COc1cc(N)c(Cl)cc1C(=O)NC1CCN(CCCOc2ccc(F)cc2)CC1OC (stereo not given) [Cisapride]	0.11
O=C1CN(/N=C/c2ccc(-c3ccc([N+](=O)[O-])cc3)o2)C(=O)N1 [Dantrolene sodium]	2.03
CN(C)CCC=C1c2ccccc2C=Cc2ccccc21 [Cyclobenzaprine HCl]	-0.14

SMILES	z-score of subpopulation abundance
N=C(N)NC(=O)c1nc(Cl)c(N)nc1N [Amiloride HCl dihydrate]	0.68
CC(=O)NO [Acetohydroxamic acid]	1.33
OCCOCCN1CCN(C2=Nc3ccccc3Sc3ccccc32)CC1 [Quetiapine Fumarate]	0.37
O=C(O[C@H]1CN2CCC1CC2)N1CCc2ccccc2[C@@H]1c1ccccc1 [Solifenacin succinate]	-0.16
CC(=O)O[C@H]1C[C@@]2(C)[C@@H](C[C@@H](O)[C@H]3[C@@]4(C)CC[C@@H](O)[C@@H](C)[C@@H]4CC[C@@]32C)/C1=C(\CCC=C(C)C)C(=O)O [Fusidate Sodium]	-0.11
Cc1c(Cl)cccc1Nc1ccccc1C(=O)O [Tolfenamic Acid]	-2.08
CCN(CC)C(=O)C1(c2ccccc2)CC1CN (stereo not given) [Milnacipran HCl]	0.74
C=C1c2cccc(O)c2C(O)=C2C(=O)[C@]3(O)C(O)=C(C(N)=O)C(=O)[C@@H](N(C)C)[C@@H]3[C@@H](O)[C@H]12 [Methacycline HCl]	1.08
COc1ccc(-c2nc3cc(C4=NNC(=O)CC4C)ccc3[nH]2)cc1 (stereo not given) [Pimobendan]	1.93
O=c1[nH]cnc2c1ncn2[C@@H]1O[C@H](CO)[C@@H](O)[C@H]1O [Isoprinosine]	-0.33
CCc1c(C)[nH]c2c1C(=O)C(CN1CCOCC1)CC2 (stereo not given) [Molindone hydrochloride]	0.73
COc1cc([C@@H]2c3cc4c(cc3[C@@H](O[C@@H]3O[C@@H]5CO[C@@H](c6cccs6)O[C@H]5[C@H](O)[C@H]3O)[C@H]3COC(=O)[C@H]23)OCO4)cc(OC)c1O [Teniposide]	1.6
CNCc1cc(-c2ccccc2F)n(S(=O)(=O)c2cccnc2)c1 [Vonoprazan Fumarate (TAK-438)]	-1.45
N[C@@H]1CONC1=O [D-Cycloserine]	1.05
CN1CCN2c3ncccc3Cc3ccccc3C2C1 (stereo not given) [Mirtazapine]	-0.64
CN[C@@H]1[C@H](O)[C@H](NC)[C@H]2O[C@@]3(O)C(=O)C[C@@H](C)O[C@H]3O[C@@H]2[C@H]1O [Spectinomycin 2HCl]	-1.34
NCC[C@H](O)C(=O)N[C@@H]1C[C@H](N)[C@@H](O[C@H]2O[C@H](CN)[C@@H](O)[C@H](O)[C@H]2O)[C@H](O)[C@H]1O[C@H]1O[C@H](CO)[C@@H](O)[C@H](N)[C@H]1O [Amikacin disulfate]	0.46
Cc1c(C(N)=O)cc([N+](=O)[O-])cc1[N+](=O)[O-] [Dinitolmide]	0.45
C=CCN1CCCC1CNC(=O)c1cc2nn[nH]c2cc1OC (stereo not given) [Alizapride HCl]	0.16
COCCOC(=O)C1=C(C)NC(C)=C(C(=O)OC(C)C)C1c1cccc([N+](=O)[O-])c1 (stereo not given) [Nimodipine]	0.55
